Data as given in publication PMC4336329 (PLoS ONE, 2015).
Among all 310,000 compounds or so, about 14,000 (4.5%) showed an effect of 50% or more. The effect is printed as a negative number. The entries come from a sample that favours strong results as a whole.

target: human ether-à-go-go-related gene (hERG) potassium channel (human, UniProt Q12809); assay: primary screen, population patch clamp on CHO cells stably expressing hERG; higher = less effect of the substance
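Note: peak tail current of the secondary pulse compared with the same well before compound.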

Sequence of human ether-à-go-go-related gene (hERG) potassium channel (Q12809 whole entry, looked up): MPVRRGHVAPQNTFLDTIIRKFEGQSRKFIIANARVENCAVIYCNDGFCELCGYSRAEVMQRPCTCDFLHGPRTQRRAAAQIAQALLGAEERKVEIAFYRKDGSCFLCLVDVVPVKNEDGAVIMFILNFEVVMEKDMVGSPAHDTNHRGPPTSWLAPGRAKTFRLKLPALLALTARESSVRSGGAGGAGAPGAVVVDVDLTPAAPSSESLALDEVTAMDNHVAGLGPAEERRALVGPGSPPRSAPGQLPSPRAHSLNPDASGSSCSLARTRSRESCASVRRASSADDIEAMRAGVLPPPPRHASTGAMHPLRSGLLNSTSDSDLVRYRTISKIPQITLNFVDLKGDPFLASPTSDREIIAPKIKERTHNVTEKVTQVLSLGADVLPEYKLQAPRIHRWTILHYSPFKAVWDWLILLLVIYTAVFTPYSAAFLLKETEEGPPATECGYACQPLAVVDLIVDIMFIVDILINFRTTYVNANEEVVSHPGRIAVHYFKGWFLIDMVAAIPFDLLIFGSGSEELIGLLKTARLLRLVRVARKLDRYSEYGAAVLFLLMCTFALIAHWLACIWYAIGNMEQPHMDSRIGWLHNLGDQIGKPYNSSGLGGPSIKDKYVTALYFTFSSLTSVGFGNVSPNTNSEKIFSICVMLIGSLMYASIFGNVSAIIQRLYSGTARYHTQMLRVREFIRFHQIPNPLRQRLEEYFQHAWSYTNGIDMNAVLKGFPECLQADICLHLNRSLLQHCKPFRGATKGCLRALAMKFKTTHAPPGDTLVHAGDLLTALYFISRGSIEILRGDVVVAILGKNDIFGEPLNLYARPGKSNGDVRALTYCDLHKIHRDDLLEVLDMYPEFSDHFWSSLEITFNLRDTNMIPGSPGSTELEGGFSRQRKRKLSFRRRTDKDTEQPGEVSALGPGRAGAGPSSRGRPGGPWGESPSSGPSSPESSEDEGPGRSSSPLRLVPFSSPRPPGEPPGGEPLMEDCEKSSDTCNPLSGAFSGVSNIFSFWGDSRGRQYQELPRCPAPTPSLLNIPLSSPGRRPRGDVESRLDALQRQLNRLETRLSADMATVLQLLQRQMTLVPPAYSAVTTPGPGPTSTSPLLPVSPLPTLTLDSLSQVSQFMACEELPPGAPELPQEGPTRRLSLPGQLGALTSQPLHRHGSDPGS

| Compound | hERG current change (%, negative = inhibition) at 10uM [%] |
| --- | --- |
| CCOc1ccc(Nc2nc3c(c(=O)[nH]2)CCCC3)cc1 | -3.98 |
| COC(CNC(=O)c1ccc2c3c(onc13)-c1ccccc1C2=O)OC | -1.15 |
| COc1cc(OC)cc(C(=O)N2CCC(N3CCN(c4ccccc4)CC3)CC2)c1 | -26.9 |
| O=C(NC1CC1)C1CCN(C2CCN(C(=O)Cc3ccc(F)cc3)CC2)CC1 | -2.99 |
| COc1cc(C(=O)N2CCN(C(=O)C3CC3)CC2)cc(OC)c1OC | 3.78 |
| COc1ccc2oc(=O)c(C(=O)N3c4ccccc4CC3C)cc2c1 (stereo not drawn) | -21.6 |
| CC(C)CNC(=S)N1CCC(NC(=O)c2ccco2)CC1 | -65.7 |
| COCCN1Cc2cccc(C(=O)Nc3cccnc3)c2C1=O | -32.6 |
| O=C(CN1CCN(Cc2ccccc2)CC1)N/N=C/C=C/c1ccccc1[N+](=O)[O-] | -74.2 |
| CN(C(=O)COC(=O)c1ccccc1Nc1ccccc1)C1CCS(=O)(=O)C1 (stereo not drawn) | -41.4 |
| CN(C)/C=C1\SC(=S)N(c2ccc(Br)cc2)C1=O | -4.75 |
| CC(C)c1ccc(NC2CCCN(C(=O)c3cnc4ccccn4c3=O)C2)cc1 (stereo not drawn) | 12 |
| O=C1CC(c2ccccc2)Cc2nc(N3CCc4ccccc4C3)ncc21 (stereo not drawn) | -2.75 |
| O=C(COc1ccc(Cl)cc1)Nc1ccc2c(c1)nc1n2CCOC1 | -34 |
| O=C(Nc1ccc(S(=O)(=O)N2CCOCC2)cc1)c1ccc(Br)o1 | -64.8 |
| Nc1[nH]nc2nc3ccccc3cc12 | 23 |
| O=C(NCC1CCCCC1)c1ccc([N+](=O)[O-])cc1 | -16 |
| Cc1ncc([N+](=O)[O-])n1CC(=O)Nc1ccc(F)cc1F | 13.3 |
| CCOC(=O)N1CCN(C(=O)CSc2nnc(COc3ccc(Cl)cc3)o2)CC1 | -37.8 |
| Cc1ccc2c(Cl)cc(Cl)c(OCc3c(C)noc3C)c2n1 | 8.92 |
| CCOC(=O)c1sc(=S)n(-c2ccc(Cl)cc2)c1C | -37.4 |
| O=C(CNc1cccc(S(=O)(=O)N2CCOCC2)c1)Nc1ccc(C(F)(F)F)cc1 | -44.2 |

| Compound | hERG current change (%, negative = inhibition) at 10uM [%] |
| --- | --- |
| COc1cccc(NC(=O)CN(C)C(C)C(=O)Nc2ccc(C(C)=O)cc2)c1 (stereo not drawn) | -22.9 |
| Cc1csc(SCC(=O)Nc2nc(-c3ccccc3)cs2)n1 | -8.35 |
| CC1(C)CC(CC(=O)Nc2ccc([N+](=O)[O-])cc2)C(=O)O1 (stereo not drawn) | -22.5 |
| COc1ccccc1OCCSc1ncnc2nc[nH]c12 | 4.63 |
| O=Cc1c(Sc2ccccc2)nc2ccccn2c1=O | -0.892 |
| CCCCCCc1ccc(N2C[C@H](CCCCC)[C@@H](CC(=O)NCc3ccccc3)C2=O)cc1 | -1.8 |
| COc1ccc(S(=O)(=O)N2CCOC23CCN(S(=O)(=O)c2cc(C)ccc2OC)CC3)cc1 | 26.8 |
| Cc1ccccc1C(=O)NCCNC(=O)c1ccccn1 | 6.75 |
| Cc1cc(C)n(-c2nc3ccccc3nc2N2CCN(S(=O)(=O)c3ccc(F)c(C)c3)CC2)n1 | 9.54 |
| CCOc1ccc(CCNC(=O)Nc2ccccc2C)cc1OCC | 5.4 |
| S=C(Nc1cccc(Cl)c1)NC1CCCCC1 | 7.58 |
| Cc1ccc(NC(=S)N(C)C)cc1C | -4.6 |
| CC(=O)Nc1ccc([N+](=O)[O-])cn1 | 24.4 |
| CCCc1nn(C(=O)c2ccccc2)c2c1C(=O)CC(C)(C)C2 | 11.5 |
| O=C(Nc1ccc(OC(F)(F)F)cc1)c1ccc(S(=O)(=O)N2CCOCC2)o1 | -53.7 |
| C[N+](C)(CC#Cc1ccccc1)CC(=O)c1ccccc1.[Br-] | -13.5 |
| O=C(N/C(=C\c1cccnc1)c1nc2ccccc2[nH]1)c1cccc(Br)c1 | -54.9 |
| CCc1ccc(-c2nn[nH]n2)cc1 | 4.61 |
| COc1ccc(C(=O)NCCN2C(=O)S/C(=C\c3cccnc3)C2=O)cc1[N+](=O)[O-] | -63.8 |
| CCOc1ccccc1CN1CCC(n2nccc2NC(=O)CCc2ccccc2)CC1 | -38.6 |
| CNC(=S)Nc1cc(C(=O)N2CCCC2)ccc1N1CCCC1 | 28.1 |
| Cc1cc(OCc2cc(C(=O)N(C)CC3CCOCC3)no2)cc(C)c1Cl | -69 |

| Compound | hERG current change (%, negative = inhibition) at 10uM [%] |
| --- | --- |
| COc1ccc([N+](=O)[O-])cc1NCc1ccccc1.O=C(O)C(=O)O | 2.96 |
| CCC(C)NS(=O)(=O)c1cccs1 (stereo not drawn) | 7.86 |
| CCOC(=O)N1CCC(NC(=O)c2cc(S(=O)(=O)N3CCC4(CC3)OCCO4)ccc2F)CC1 | -6.9 |
| Cc1ccccc1-c1ccc(Nc2ccc(N3CCOCC3)cc2)nn1 | -76 |
| O=C(C[n+]1cc(-c2ccc(Cl)cc2)n2c1CCC2)Nc1nc(-c2ccc(F)cc2)cs1.[Cl-] | -48.4 |
| COc1ccc(CN2CCN(CCCc3ccccc3)CC2)c(OC)c1 | -76.6 |
| Cc1ccc(NC(=O)C2CCN(S(=O)(=O)c3c(C)n[nH]c3C)CC2)nc1 | -23 |
| Cc1ccc(NC(=O)C2(C)Cc3ccccc3C(=O)O2)cc1 (stereo not drawn) | -5.03 |
| Clc1ccccc1OCCCCN1CCCCC1 | -8.1 |
| CC(=O)OCCN(Cc1ccccc1)Cc1ccc2c(c1)OCO2 | -10.8 |
| CCOc1cccc(/C=N/N2C(=O)CSC2=S)c1O | 24.2 |
| O=C(C1=C[C@@H](C2CCCCC2)C[C@@H](OCCCCO)O1)N1CCN(Cc2ccccc2)CC1 | -50.1 |
| Cc1cnnn1-c1ccc([N+](=O)[O-])cc1 | 23.5 |
| C#CCNc1ccncc1S(=O)(=O)NC(=O)NC(C)C.O=[N+]([O-])O | -1.14 |
| CN(CC(O)COCc1ccc2c(c1)OCO2)C1CCCCC1.Cl (stereo not drawn) | -20.6 |
| Cc1ccccc1-n1ncc2c1CC(C)(C)CC2NC(=O)C1=CC(=O)CC(C)(C)O1 (stereo not drawn) | -4.61 |
| CC(NC(=O)COC(=O)c1ccc([N+](=O)[O-])s1)c1ccccc1 (stereo not drawn) | -20.8 |
| C=C(C)CCC1(C)NC(=O)N(c2ccccc2)N1 (stereo not drawn) | -4.03 |
| C=C1c2cc(C)ccc2NC(=O)N1c1ccccc1 | 2.71 |
| COc1ccc(-c2nc(CN3CCC(c4ccccc4)CC3)c(C)o2)cc1OC | -37.7 |
| COc1ccc(N(CC(=O)O)S(=O)(=O)c2ccc(OC)c(OC)c2)cc1 | -29.6 |
| COc1ccc(-c2cc3nc(C)c(CCC(=O)NCc4ccco4)c(C)n3n2)c(OC)c1 | -12.9 |

| Compound | hERG current change (%, negative = inhibition) at 10uM [%] |
| --- | --- |
| CCN(C(=O)COC(=O)c1[nH]c(C)c(C(C)=O)c1C)c1c(N)n(Cc2ccccc2)c(=O)[nH]c1=O | 0.295 |
| O=C(Nc1ccccc1)N1CCc2ccccc21 | -21.2 |
| Cc1ccc(C(=O)NCC2CCCO2)cc1[N+](=O)[O-] (stereo not drawn) | 4.29 |
| CC1=NNC(=O)C1CC(=O)N/N=C/C(Br)=C/c1ccccc1 (stereo not drawn) | 9.09 |
| c1ccc(C(c2ccccc2)c2noc(CN3CCN(CC4CC4)CC3)n2)cc1 | -61.6 |
| Cc1ccc2[nH]c(=O)c(CN(CC3CCCO3)C(=S)Nc3ccccc3)cc2c1 (stereo not drawn) | -8.2 |
| Cc1cc(C)cc(OCC(O)CN2CCC(CN3C(=O)c4cccc5cccc(c45)C3=O)CC2)c1.Cl (stereo not drawn) | -70 |
| CC(C)CCNC(=O)/C=C/c1ccc(Br)cc1 | 0.187 |
| CN(C(=O)COC(=O)CCC(=O)c1ccccc1)c1c(N)n(Cc2ccccc2)c(=O)[nH]c1=O | 14.1 |
| COc1cc(OC)c2c(-c3ccccc3)cc(=O)oc2c1C(CCN1CCCC(C)C1)c1ccc(N(C)C)cc1 (stereo not drawn) | -30 |
| COc1ccc(N2CCN(CCCNC(=O)c3ccc(CS(=O)(=O)c4ccc(OC)cc4)o3)CC2)cc1 | -68.9 |
| CCn1c(=O)cc(OCC(=O)N2CCN(c3ccc(F)cc3)CC2)c2ccccc21 | -69.8 |
| CCOC(=O)c1c(C)nsc1NC(=O)c1ccco1 | -4.79 |
| COc1ccc(CCNC(=O)c2c(N)n(CCN3CCOCC3)c3nc4ccccc4nc23)cc1 | -0.58 |
| O=C1C=C(c2cc3ccccc3s2)C[C@@H](c2ccc(F)cc2)C1 | 5.01 |
| Cc1c(Cl)cccc1NC(=S)N(CCCN1CCOCC1)Cc1cccs1 | -26.5 |
| CCC(=O)NNC(=S)NC(=O)c1ccc(C)cc1 | 22.4 |
| CC(C)(C)NC(=O)NC(=O)CN1C(=O)NC(C)(c2ccccc2)C1=O (stereo not drawn) | 15.8 |
| COc1cccc(CN(C)CC2CCCN(CCc3ccccc3C)C2)c1 (stereo not drawn) | -109 |
| CC1(C)Cc2nc3scc(NC(=O)c4ccccc4)c3cc2CO1 | -0.679 |
| CC(OC(=O)CCc1c[nH]c2ccccc12)C(=O)c1ccccc1 (stereo not drawn) | -17.8 |
